# Screening results from PubChem.
# Sampled rows, rich in hits. Any-hit rate of the full collection: about 2.3%.
# TsaE inh – YjeE (TsaE) inhibition, E. coli | Potency, µM | P0AF67 | 71,000 tested, 0.05% active | purified YjeE enzyme, qHTS inhibition assay
#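 Fluorescence polarization of a BODIPY Texas Red–ADP probe (2 uM) bound to purified YjeE (10 uM) was read after 15 min room-temperature incubation with compounds. Loss of polarization marks inhibitors; ADP serves as titrated control.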
# Tau fil binding – tau filament binding | Potency, µM (doses to about 57.1 µM), without a hit: at the highest dose activity change, negative = inhibition | recombinant tau filaments, thioflavin S fluorescence, 15 h; filaments grown with octadecylsulfate alongside compound | 71,000 tested, 2% active | AID 596;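 further: potency means the concentration at half of the fitted maximal effect; on the % scale 0 is the no-effect control and ±100 the full control effect; actives lower thioflavin S fluorescence by blocking filaments or displacing dye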
#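 His-tagged recombinant human tau (exons 2, 3 and 10 included), 1 uM, was induced to fibrillize by 30 uM sodium octadecylsulfate with compound present. After 15 h at 37 C, thioflavine S fluorescence (ex 450, em 510 nm) was read.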
# Hsp90 Hop PPI – changes Hsp90-Hop TPR2A binding signal, up or down; AlphaScreen TPR2A-His6 binding biotin-Hsp90 C-terminal peptide; Potency, µM (highest dose often 57 µM), for inactives: at the top dose activity change, negative = inhibition; 71,000 tested, 0.44% active; active means well fitted curve in either direction with a large enough effect; inconclusive means small, poorly fitted or top-dose-only effect, or another doubt; further: potency means the concentration at half of the fitted maximal effect; on the % scale 0 is the no-effect control and ±100 the full control effect
# Pol III holo inh – inhibitors of bacterial DNA polymerase III holoenzyme | reconstituted DNA polymerase III holoenzyme replication, biochemical | Potency, µM (top dose mostly 57.1 µM), inactives show at the top dose activity change, negative = inhibition | 71,000 tested, 0.25% active; further: potency means the concentration at half of the fitted maximal effect; on the % scale 0 is the no-effect control and ±100 the full control effect
#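 Reconstituted *E. coli* holoenzyme (0.35 nM Pol III, 1 nM beta, 154 nM SSB, 2 nM primase) was preincubated with compound for 15 min at RT. Synthesis on 1.4 nM ssM13Gori ran 35 min, then was stopped with PicoGreen/EDTA and read as dsDNA fluorescence.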
# BRCT inh red – disrupts BRCA1 BRCT binding to phosphoprotein, red fluorophore readout; AID 892; 75,000 tested, 0.03% active; Potency, µM (top dose mostly 76.9 µM), without a hit: at the top dose activity change, negative = inhibition, actives largely listed as inhibitors; P38398; BRCT-phosphopeptide binding, red fluorescence polarization; further: on the % scale 0 is the no-effect control and ±100 the full control effect
# Target sequence (P38398 whole entry, looked up): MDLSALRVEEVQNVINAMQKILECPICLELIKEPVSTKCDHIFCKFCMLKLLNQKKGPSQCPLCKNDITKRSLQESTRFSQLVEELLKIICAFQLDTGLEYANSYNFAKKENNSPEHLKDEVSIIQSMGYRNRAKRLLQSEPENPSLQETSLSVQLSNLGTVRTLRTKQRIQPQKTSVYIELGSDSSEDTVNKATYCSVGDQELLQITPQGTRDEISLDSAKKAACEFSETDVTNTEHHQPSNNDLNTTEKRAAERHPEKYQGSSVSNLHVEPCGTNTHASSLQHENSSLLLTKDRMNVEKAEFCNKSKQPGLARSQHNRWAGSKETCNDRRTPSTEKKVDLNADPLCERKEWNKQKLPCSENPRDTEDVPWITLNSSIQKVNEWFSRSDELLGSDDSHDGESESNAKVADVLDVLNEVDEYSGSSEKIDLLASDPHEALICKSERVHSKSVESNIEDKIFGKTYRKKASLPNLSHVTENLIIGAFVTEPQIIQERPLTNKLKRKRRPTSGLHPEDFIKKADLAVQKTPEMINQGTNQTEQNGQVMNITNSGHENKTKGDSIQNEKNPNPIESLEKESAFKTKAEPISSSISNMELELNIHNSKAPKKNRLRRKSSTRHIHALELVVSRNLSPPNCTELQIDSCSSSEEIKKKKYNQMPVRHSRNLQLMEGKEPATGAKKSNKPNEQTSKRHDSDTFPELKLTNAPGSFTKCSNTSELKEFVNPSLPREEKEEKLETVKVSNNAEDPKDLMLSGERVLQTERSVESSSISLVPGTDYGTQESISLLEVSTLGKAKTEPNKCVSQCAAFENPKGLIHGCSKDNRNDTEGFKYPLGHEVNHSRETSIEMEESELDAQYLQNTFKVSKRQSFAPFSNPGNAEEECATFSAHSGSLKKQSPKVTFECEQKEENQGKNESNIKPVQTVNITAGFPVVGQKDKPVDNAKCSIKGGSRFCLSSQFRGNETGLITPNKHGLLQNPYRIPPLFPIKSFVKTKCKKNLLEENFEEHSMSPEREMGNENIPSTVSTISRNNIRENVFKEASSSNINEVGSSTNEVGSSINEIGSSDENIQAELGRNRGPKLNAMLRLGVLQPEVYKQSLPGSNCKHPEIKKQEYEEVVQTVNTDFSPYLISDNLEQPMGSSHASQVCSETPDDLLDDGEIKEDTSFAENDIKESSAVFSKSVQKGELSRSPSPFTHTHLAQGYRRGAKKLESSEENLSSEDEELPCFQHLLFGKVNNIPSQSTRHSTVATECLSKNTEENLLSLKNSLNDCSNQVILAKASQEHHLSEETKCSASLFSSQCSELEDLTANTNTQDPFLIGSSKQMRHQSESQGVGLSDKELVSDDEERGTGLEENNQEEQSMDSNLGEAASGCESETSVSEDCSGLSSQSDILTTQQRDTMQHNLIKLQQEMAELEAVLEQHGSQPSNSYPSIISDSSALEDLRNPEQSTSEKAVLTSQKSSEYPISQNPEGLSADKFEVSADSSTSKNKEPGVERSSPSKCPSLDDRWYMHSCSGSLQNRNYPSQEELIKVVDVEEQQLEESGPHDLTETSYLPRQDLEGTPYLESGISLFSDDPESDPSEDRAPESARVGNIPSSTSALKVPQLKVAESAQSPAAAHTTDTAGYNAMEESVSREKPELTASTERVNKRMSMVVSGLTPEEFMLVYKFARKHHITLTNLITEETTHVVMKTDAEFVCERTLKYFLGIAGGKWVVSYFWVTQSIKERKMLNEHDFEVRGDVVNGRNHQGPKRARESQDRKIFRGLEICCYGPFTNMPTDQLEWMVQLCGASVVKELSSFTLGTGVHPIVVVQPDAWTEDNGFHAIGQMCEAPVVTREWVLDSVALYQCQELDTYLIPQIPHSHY
#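 Rhodamine-labelled pBACH1 10-mer (100 nM) bound to BRCT domain (100 nM) at pH 7.3; compounds incubated 12 min room temperature, polarization read. Free peptide defines full inhibition; unlabelled decapeptide titrated as control.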
# BRCT PPI green – BRCA1 BRCT-phosphoprotein interaction inhibition. BRCA1 BRCT-phosphopeptide binding, green fluorescence polarization. Potency, µM (doses to about 76.9 µM), without a hit: top-dose activity change, negative = inhibition, most hits filed as inhibitors. 75,000 tested, 0.05% active. P38398;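 further: potency means the concentration at half of the fitted maximal effect; plate controls were peptide without protein for full effect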
#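 Fluorescence polarization: His-tagged BRCT (~35 kDa BRCA1 C-terminus, 250 nM) bound to 100 nM fluorescein-labeled phosphorylated 10-aa BACH1 peptide, pH 7.3 phosphate buffer with DTT and Tween 20. Compounds incubated 12 min at room temperature; inhibition read as lowered polarization.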
# Active calls of the source: *; i = inactive; ? = inconclusive; nt = no result shown; ! = repeats disagree; [ ] = dose if it differs, or a comment. Unless noted, the call rests on the fitted dose curve; in most records, active means well fitted curve in the direction sought with a large enough effect; inconclusive means small, poorly fitted or top-dose-only effect, or another doubt; inactive means no such curve, though single readings can be large; an effect the other way counts as inactive or inconclusive.
SMILES,TsaE inh,Tau fil binding,Hsp90 Hop PPI,Pol III holo inh,BRCT inh red,BRCT PPI green
O=S1(=O)N[C@H]2CC[C@@H]3NS(=O)(=O)N[C@H]4CC[C@H](N1)N4S(=O)(=O)N23,i,3.16µM*,-3.4%[11 µM],-6.8%[11.4 µM],1.4%[15.4 µM],-0.9%[15.4 µM]
COCCn1c(=O)c(-c2cccs2)nc2cnc(Oc3ccc(OC)cc3)nc21,i,?,16.2%,-3.4%,-0.6%,2.1%
O=C(O)c1cc(-c2ccc(-c3ccccc3)cc2)nc2cc3ccccc3cc12,i,-14.4%[11.4 µM],-3.6%[11 µM],-11.3%[11.4 µM],-1.3%[15.4 µM],-1.4%[15.4 µM]
CCOC(=O)OCC1OC(C#CC(C)(C)C)C=CC1OC(=O)OCC (centres undefined),nt,nt,nt,nt,-0.6%[15.4 µM],-2.3%[15.4 µM]
O=C1OC(=O)[C@@H]2[C@@H]1[C@@H]1CC[C@H]2O1,i,-6.4%,?,-5.7%,-1.2%,-3.4%
O=Nc1ccc(NO)cc1,i,-29.0%,-3.0%,-12.6%,-1.1%,-2.6%
CCC(Cl)CC(Cl)C(Cl)C(Cl)C(Cl)C(C)Cl (centres undefined),i,-3.9%,31.6µM*,-6.2%,0.4%,0.6%
CCCNC(=O)OC[C@H]1O[C@@H](CCO/N=C\[C@@H](NS(=O)(=O)c2ccc(C)cc2)[C@H](C)/C=C\CC(=O)OC)C=C[C@@H]1Oc1ccc(OC)cc1,nt,nt,nt,nt,-0.5%[15.4 µM],-0.9%[15.4 µM]
O=C1CCCC2=C1C(c1ccco1)Nc1ccc(C(=O)c3ccccc3)cc1N2 (centres undefined),i,6.31µM*,?,-16.2%,-4.5%,-2.6%
CNCCCC12CCC(c3ccccc31)c1ccccc12,i,15.8µM*!,-2.0%,-4.7%,-0.3%,-1.8%[3.08 µM]
CSc1ccc2c(c1)N(CC[C@H]1CCCCN1C)c1ccccc1S2,i,3.98µM*!,-9.8%[26 µM],-2.9%[25.6 µM],0.1%[34.4 µM],0.1%[34.4 µM]
[Cl][In]([Cl])[Cl],?,4.5%,-1.0%,31.6µM*,-2.2%,-0.8%
Cc1ccc(S(=O)(=O)/C=C\C#N)cc1,i,34.9%,-2.6%,-13.1%,0.1%,-0.4%
O=C(O)c1ccccc1NS(=O)(=O)c1ccc2c3c(cccc13)C(=O)N2,i,-1.3%,-0.1%,-7.7%,0.9%,-3.6%
FC(F)(F)c1cc(CN2CCC3(CCNCC3)CC2)cc(C(F)(F)F)c1,i,12.6µM*,-6.1%,-7.9%,-0.2%,-0.5%
COc1ncc2nc(-c3ccc(F)cc3)c(=O)n(C3CC3)c2n1,i,-5.5%,-1.6%,-4.4%,-1.0%,-1.0%
Cc1c(CN(C)C)c2c(n1C)C(=O)c1ccc(Br)cc1-2,i,2.51µM*,-12.2%,-12.8%,2.5%,-2.6%
Cc1nn2cc(-c3ccc(N)cc3)nc2s1,i,15.8µM*,-12.1%,-9.9%,-0.4%,-1.1%
CCOc1ccc2nc3cc(N=Nc4ccc(N)nc4N)ccc3c(N)c2c1,i,35.0%[11.4 µM],-17.6%[11 µM],3.16µM*,-3.5%[15.4 µM],-5.8%[15.4 µM]
COCc1cc(CN2CCCC2)c(O)c2ncccc12,i,-15.7%,3.16µM*,-3.3%,-0.2%,-1.4%
Cc1nc2ccc(F)cc2cc1C(=O)NCC1CCCO1 (centres undefined),i,12.6µM*,-3.3%,-0.2%,-1.5%,-0.9%
CCOC(=O)c1sc(NC(=O)CSc2nnnn2-c2ccc(C)cc2C)nc1C,i,-4.6%,-6.1%,-3.1%,1.5%,-1.0%
O=C1NC(c2cccs2)Nc2sc3c(c21)CCCC3 (centres undefined),i,2.51µM*,?,?,-4.6%,-5.6%
CC(=O)c1cccc(NC(=O)Nc2ccc3c(c2)N(C)C(=O)CS3)c1,i,15.8µM*,-3.2%,-0.4%,0.3%,3.9%
Cc1cnc(CNc2ncncc2-c2cccc(C#N)c2)cn1,i,-16.1%,-3.5%,1.8%,-0.6%,-1.9%
SMILES,TsaE inh,Tau fil binding,Hsp90 Hop PPI,Pol III holo inh,BRCT inh red,BRCT PPI green
COc1ccc(Oc2ncc3nc(-c4cc(F)cc(F)c4)c(=O)n(C)c3n2)cc1,i,?,3.4%,-8.0%,-2.1%,-2.7%
CCCn1c(=N)c(C(=O)NCC2CCCO2)cc2c(=O)n3cccc(C)c3nc21 (centres undefined),i,-13.7%,-7.6%,-11.2%,0.2%,2.1%
c1ccc(Nc2nc(-c3ccoc3)nc3ccccc23)cc1,i,12.6µM*,0.9%,-4.5%,2.1%,-0.4%
CN(C)c1nc(-c2cccc(NS(C)(=O)=O)c2)nc2ccccc12,i,1.3%,-1.1%,-5.2%,-2.4%,0.8%
COC(=O)N1CCC2(CC1)CCN(c1ccccc1)CC2,i,-1.6%,-6.7%,0.1%,1.5%,-2.5%
COC(=O)C1OC(=O)C2OC23[C@]2(C)C(O)CC4C(C)(C)C(OC(C)=O)CC(OC(C)=O)[C@@]4(C)C2CC[C@@]13C (some centres undefined),nt,nt,nt,nt,2.2%,-1.6%[3.08 µM]
O=c1c(-c2ccc(Cl)cc2)nc2cnc(N3CCNCC3)nc2n1-c1ccccc1,i,3.16µM*,1.5%,-3.9%,0.2%,-0.8%
COc1cccc(Cn2c(=O)c(C)nc3cnc(Nc4cccc(OC)c4)nc32)c1,i,30.5%,-4.3%,1.3%,-0.3%,2.7%
O=C(c1ccc(F)cc1)C1CCN(CCn2c(=O)[nH]c3ccccc3c2=O)CC1,i,31.6µM*!,0.6%,-7.0%,-1.2%,-2.5%
Clc1nc(NCCc2ccccc2)c2ncn(-c3ccccc3)c2n1,i,24.0%[11.4 µM],5.3%[11 µM],-7.4%[11.4 µM],nt,nt
CCCCCCCC/C=C\CCCCCCCC(=O)NCCO,i,31.6µM*!,1.2%,-0.5%,-5.5%,3.1%
N#Cc1cccc(-c2nc(Nc3ccncc3)c3ccccc3n2)c1,i,112.0%,-0.1%,-18.2%,0.7%,12.2%
CC(=O)c1ccc2c(c1)N(CCCN1CCC(CCO)CC1)c1ccccc1S2,i,3.98µM*,-10.2%[26 µM],-3.0%[25.6 µM],-2.5%[34.4 µM],-1.6%[34.4 µM]
Cc1cc(C)c(C#N)c(SCC(=O)OC2CCCCC2)n1,i,-1.6%,31.6µM*,3.1%,-2.1%,1.9%
CN1C(=O)CSc2ccc(NC(=O)N3CCOCC3)cc21,i,?,-10.8%,-8.0%,0.1%,0.9%
CCOC(=O)c1cnc2c(C(=O)OC)cccc2c1NCc1ccco1,i,12.6µM*,-6.3%,-9.9%,0.7%,2.1%
CCOc1cc(N2CCOCC2)c(OCC)cc1NC(=O)c1nc2nc(C)cc(C)n2n1,i,25.1µM*,-3.7%,-3.0%,1.8%,-1.0%
